The target in this test is sn-1-specific diacylglycerol lipase ABHD11 (Mus musculus) (UniProt Q8K4F5). The test can be described thus: mouse ABHD11 activity inhibitors in proteome – biochemical, competitive gel ABPP, set 2, selectivity assay for DAGLb inhibitor project, late-stage follow-up (AID 602312). Conditions: recombinant ABHD11 in HEK293T proteome, gel ABPP FP-Rh; series mostly up to 10 µM.

Calls of active or inactive are those of the source.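 The calls were made as follows: active = inhibition of at least 50% at 1 µM; inactive = inhibition below 50% at 1 µM.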

Sequence of sn-1-specific diacylglycerol lipase ABHD11 (Mus musculus) (Q8K4F5 whole entry, looked up): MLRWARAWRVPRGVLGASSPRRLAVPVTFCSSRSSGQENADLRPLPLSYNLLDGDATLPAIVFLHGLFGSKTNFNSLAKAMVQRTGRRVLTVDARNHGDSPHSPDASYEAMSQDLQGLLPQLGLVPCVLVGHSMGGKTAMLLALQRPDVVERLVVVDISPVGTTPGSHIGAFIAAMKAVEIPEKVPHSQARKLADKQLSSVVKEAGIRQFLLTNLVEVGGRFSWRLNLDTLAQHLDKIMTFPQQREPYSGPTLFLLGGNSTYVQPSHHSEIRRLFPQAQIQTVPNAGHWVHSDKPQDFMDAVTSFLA

Regarding `COc1ccc(-c2ccc(-c3cn(C(=O)N4CCCCC4c4ccccc4)nn3)cc2)cc1` (stereo unspecified), the outcome was inactive.
